Results on 78 compounds are retold here after PubChem BioAssay AID651658 (Broad Institute, 2012).

Several values for one entry are separate records, joined by “and”; a condition that tells them apart may be missing. Equal values may be shown once. Hit rate of the full screen: of about 340,000 compounds, about 5,100 (1.5%) were called active. The full list was thinned out, with actives kept by preference. A number with no mark means an inactive call.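 Rule for the calls: active = mean Tm shift, scaled 0 neutral to 100 positive control, at about 1.3% or above, every replicate too (limit read from the data); inconclusive = no clear call, values can overlap the other calls; inactive = the rest.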

The target in this experiment is Fibroblast growth factor 22 (Homo sapiens) (UniProt Q9HCT0). Nature of the experiment: FGF22 ligand-induced thermal stabilization – biophysical, thermal shift, single point, FGF22 synaptogenesis inhibitor project, primary screen (AID 651658). As to conditions: recombinant FGF22 thermal shift, SYPRO orange fluorescence; at 9.99 µM; hits give high values; percent of sucrose octasulfate shift, DMSO zero.
Chain of Fibroblast growth factor 22 (Homo sapiens) (Q9HCT0 whole entry, looked up): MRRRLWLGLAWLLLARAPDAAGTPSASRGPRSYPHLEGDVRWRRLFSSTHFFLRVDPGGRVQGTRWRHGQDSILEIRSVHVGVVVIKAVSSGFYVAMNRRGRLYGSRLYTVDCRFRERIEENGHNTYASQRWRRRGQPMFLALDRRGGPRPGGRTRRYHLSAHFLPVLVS
Take `CN(C)C(=O)C[C@@H]1CC[C@H](NC(=O)NC2CCCC2)[C@H](CO)O1`: the activity (Tm shift, normalised) was -0.148%. On to `CCCCN(C(=O)/C=C/c1ccco1)c1c(N)n(CC(C)C)c(=O)[nH]c1=O`, for which the activity (Tm shift, normalised) was 43.9% (active). Next, `O=C(NCCN1CCOCC1)c1ccc2c(c1)N(Cc1cccc(Cl)c1)C(=O)c1ccccc1S2(=O)=O`: -0.426%; `CCC(C)(C)NC(=O)C(c1ccc(OC)cc1)N(C(=O)CCC(=O)Nc1cc(C)on1)c1ccc(OC)cc1OC` (stereo not drawn): 0.006%. `CNC(=O)C[C@H]1CC[C@H]2[C@H](COc3ccc(NC(=O)c4cc(C)on4)cc3C(=O)N2C)O1`: the activity (Tm shift, normalised) was -0.057%.

For `N#C/C(=C/c1ccc(N2CCCCC2)o1)C(=O)NCCc1c[nH]c2ccccc12`, the activity (Tm shift, normalised) is -0.174%. For `CCN(C[C@H]1N[C@@](CC)(C(=O)OC)[C@H]2C(=O)N(C)C(=O)[C@@H]12)C(=O)Nc1ccc(F)cc1`, the activity (Tm shift, normalised) was -0.067%. On to `O=S(=O)(N[C@@H]1CC[C@H](CCn2cc(-c3ccccc3F)nn2)O[C@H]1CO)c1ccc(F)cc1`, for which the activity (Tm shift, normalised) was 0.086%. Next, `COC(=O)c1c(C)[nH]c(C)c1-c1ccc([N+](=O)[O-])cc1`: 0.028%; `Cc1cc([N+](=O)[O-])nn1CC(=O)Nc1ccc(Cc2ccncc2)cc1`: 43.3% (active); `C[C@@H]1CN([C@H](C)CO)C(=O)c2cc(NC(=O)Cc3ccccc3)ccc2O[C@@H](C)CCCCO[C@@H]1CN(C)Cc1ccncc1`: -0.393%. On to `Cc1ccccc1S(=O)(=O)N[C@H]1CC[C@@H](CCn2cc(Cc3ccccc3)nn2)O[C@H]1CO`, for which the activity (Tm shift, normalised) is -0.039%. As for `Cc1noc(C)c1NC(=O)N(C)C[C@H]1OCCCC[C@H](C)Oc2ccc(NC(=O)Cc3ccccc3)cc2C(=O)N([C@H](C)CO)C[C@@H]1C`, the activity (Tm shift, normalised) was 1.07%. For the compound `O=C(NCCc1ccccc1)c1c[nH]c2ccc(F)cc2c1=O`, the activity (Tm shift, normalised) was 0.52%. In the case of `COc1ccc(-c2ccc([C@H]3[C@H]4CN(C(=O)c5ccc6c(c5)OCO6)CCCCN4[C@H]3CO)cc2)cc1`, the activity (Tm shift, normalised) is 1.83% (active). Turning to `COc1ccc(S(=O)(=O)N(C)C[C@@H]2Oc3ccc(NC(=O)CCN4CCOCC4)cc3CC(=O)N([C@@H](C)CO)C[C@@H]2C)cc1`, the activity (Tm shift, normalised) is -0.109%. The figure for `CNC[C@@H]1Oc2ccc(NC(=O)C3CCCCC3)cc2C(=O)N([C@@H](C)CO)C[C@H]1C` is 1.59% (active); for `CC(=O)N(C)C[C@@H]1Oc2ncc(C#Cc3ccccn3)cc2C(=O)N([C@@H](C)CO)C[C@@H]1C` it is 0.165%; for `Cc1ccc(NS(=O)(=O)c2ccc(C(=O)NCCCN3CCOCC3)cc2)cc1` it is -0.45%.

Turning to `C[C@@H]1CCCCO[C@@H](CN(C)C(=O)C2CCCCC2)[C@H](C)CN([C@H](C)CO)C(=O)c2cc(NC(=O)c3ccccc3)ccc2O1`, the activity (Tm shift, normalised) was -0.449%. Regarding `Cc1cccc(C)c1NC(=O)C1(N(C(=O)c2ccccn2)c2ccc(O)cc2)CCCCC1`, the activity (Tm shift, normalised) was 43% (active). As to `O=C(N/N=C/c1ccc(Cl)c(Cl)c1)c1ccc2nc[nH]c2c1`, the activity (Tm shift, normalised) is 1.65% (active).

`O=C(N[C@H]1CC[C@@H](CCNS(=O)(=O)c2ccc(F)cc2)O[C@@H]1CO)c1ccccn1`: the activity (Tm shift, normalised) was 0.123%. Next, `CC(=O)Oc1ccc2c(=O)oc(-c3ccc([N+](=O)[O-])cc3)nc2c1`: -0.034%. As to `Cc1cccc(C)c1NC(=O)CNC(=O)C1CCCC1`, the activity (Tm shift, normalised) is -0.023%. Next, `O=C(OCC(=O)N1CCN(C(=O)c2ccco2)CC1)c1cccc(O)c1`: 0.05%; `O=C(Nc1ccc(Cl)cc1)Nc1ccc(Oc2cccnc2)nc1`: 0.04%; `C[C@H]1CCCCO[C@@H](CN(C)Cc2ccccc2)[C@@H](C)CN([C@@H](C)CO)C(=O)c2cc(NC(=O)Cc3ccccc3)ccc2O1`: -0.273%.

With `CCCCN1CC(N2CCN(Cc3cccc(C)c3)CC2)CS1(=O)=O` (stereo not drawn), the activity (Tm shift, normalised) was 1.92% (active).

With `Cc1cc(C)cc(NC(=O)CSc2ccccc2)c1`, the activity (Tm shift, normalised) is 43.4% (active). Next, `COCCn1c(Cc2cccn2C)nnc1SCC(=O)Nc1nccs1`: 0.285%; `COc1ccc(NC(=O)CCNC(=O)Cn2cnc3sc4c(c3c2=O)CCCC4)cc1OC`: 0.026%; `O=C(N[C@H]1CC[C@H](CCNS(=O)(=O)c2ccc(F)cc2)O[C@H]1CO)c1cccc(F)c1`: -0.051%. Next, `C[C@H]1CN([C@@H](C)CO)C(=O)c2cc(-c3ccccc3)cnc2O[C@H]1CN(C)C(=O)C1CCOCC1`: 0.036%; `Cc1c(CCO)sc[n+]1CC(=O)OC12CC3CC(CC(C3)C1)C2`: 1.45% (active). Consider `COc1ccccc1C#Cc1cnc2c(c1)C(=O)N([C@H](C)CO)C[C@H](C)[C@H](CN(C)S(=O)(=O)c1cn(C)cn1)O2`, for which the activity (Tm shift, normalised) was 0.666%. With `CN(C(=O)CSc1nnc(-c2ccc(C(C)(C)C)cc2)n1C)C1CCS(=O)(=O)C1` (stereo not drawn), the activity (Tm shift, normalised) was 0.442%.

In the case of `C[C@H](CO)N1C[C@H](C)[C@@H](CN(C)C)Oc2ccc(N(C)C)cc2C1=O`, the activity (Tm shift, normalised) was 1.41% (active). With `C[C@H](CO)N1C[C@H](C)[C@H](CN(C)C(=O)NC2CCCCC2)Oc2c(NC(=O)c3nc4ccccc4s3)cccc2C1=O`, the activity (Tm shift, normalised) was -0.035%.

On to `NS(=O)(=O)c1cccc(NC(=O)COC(=O)c2cc([N+](=O)[O-])ccc2N2CCCC2)c1`, for which the activity (Tm shift, normalised) is 1.34% (active).

As for `CCCN1C[C@H](C)[C@@H](OC)CN(C)C(=O)c2cc(NS(=O)(=O)CC)ccc2OC[C@H]1C`, the activity (Tm shift, normalised) was -0.257%.

For the compound `Cc1ccccc1-c1ccc2c(c1)O[C@H](CN(C)Cc1ccc(C(=O)O)cc1)[C@@H](C)CN([C@H](C)CO)S2(=O)=O`, the activity (Tm shift, normalised) was -0.18%. `O=C(N[C@H]1CC[C@H](CC(=O)N2CCCCC2)O[C@@H]1CO)c1cccc(F)c1`: the activity (Tm shift, normalised) is -0.194% and -0.138%. Consider `COc1ccccc1C(=O)Nn1cnnc1`, for which the activity (Tm shift, normalised) was 0.115%.

Regarding `Cc1ccn2c(-c3csc(Nc4ccc(C(=O)O)cc4)n3)c(C)nc2c1`, the activity (Tm shift, normalised) is -0.135%. For the compound `CC(C)NC(=O)Nc1ccc2c(c1)C(=O)N([C@@H](C)CO)C[C@H](C)[C@@H](CN(C)Cc1ccc(C(=O)O)cc1)OCCCC[C@H](C)O2`, the activity (Tm shift, normalised) is 0.548%. Consider `CCC(=O)N(C)C[C@@H]1Oc2ncc(C#Cc3cccnc3)cc2C(=O)N([C@@H](C)CO)C[C@@H]1C`, for which the activity (Tm shift, normalised) is 0.101%. Take `N#C[C@@H]1[C@@H](c2ccccc2)[C@@H](CO)N1C(=O)c1cc(Cl)cc(Cl)c1`: the activity (Tm shift, normalised) was -0.146%. For `OC[C@H]1[C@H](c2ccc(-c3ccccc3F)cc2)[C@H]2CN(Cc3cncnc3)CCCCN21`, the activity (Tm shift, normalised) is 0.4%. In the case of `CCCN1C[C@@H](C)[C@@H](OC)CN(C)C(=O)c2ccc(NC(=O)Nc3cccc(F)c3)cc2OC[C@@H]1C`, the activity (Tm shift, normalised) is -0.405%. Next, `O=C1/C(=C/c2ccc3c(c2)OCO3)CCC/C1=C\c1ccc2c(c1)OCO2`: 26.1% (active).

Take `CNS(=O)(=O)c1ccc(NC(=O)Nc2ccc3c(c2)OCO3)cc1`: the activity (Tm shift, normalised) was -0.016%. As for `CSc1ccc(/C=N/NC(=O)c2cccc(Cl)c2)cc1`, the activity (Tm shift, normalised) is 0.743%. Next, `CCCC(=O)Nc1ccc2c(c1)C(=O)N(C)C[C@H](OC)[C@H](C)CN(C(=O)c1ccccn1)[C@H](C)CO2`: -0.212%. Next, `O=C(Nc1ccc(Cl)cc1)C1c2cccc[n+]2CC(=O)N1Cc1ccc2c(c1)OCO2` (stereo not drawn): -0.124%; `COc1cc(C=O)c(Br)cc1OCC(=O)NCc1ccccc1`: -0.006%.

Regarding `COc1cccc(-c2ccc3c(c2)[C@H]2[C@H](CCN2C(=O)c2ccc(F)cc2)[C@@H](CO)N3)c1`, the activity (Tm shift, normalised) was -0.166%. In the case of `COc1cc(OC)cc(-c2nc(=S)n3ccsc3n2)c1`, the activity (Tm shift, normalised) was 43.5% (active). Consider `C/C=C/c1cnc2c(c1)C(=O)N([C@H](C)CO)C[C@H](C)[C@@H](CN(C)CC1CCOCC1)O2`, for which the activity (Tm shift, normalised) was -0.049%. For the compound `CCOC(=O)C1(C)NC(c2ccco2)C2C(=O)N(c3ccccc3)C(=O)C21` (stereo not drawn), the activity (Tm shift, normalised) was 0.052%. Turning to `COCCN(C(=O)C(C)C)c1nnc(-c2ccc(C(C)(C)C)cc2)s1`, the activity (Tm shift, normalised) was 1.53% (active). On to `CCC1(C)COC(c2ccc(OC)c(OC)c2)OC1` (stereo not drawn), for which the activity (Tm shift, normalised) is -0.154%. The figure for `Cc1ccccc1-c1cnc2c(c1)C(=O)N([C@H](C)CO)C[C@@H](C)[C@H](CN(C)C(=O)c1cccnc1)O2` is 0.163%; for `COc1ccc(NC(=O)Nc2cccc3c2O[C@H](CN(C)S(=O)(=O)c2cn(C)cn2)[C@H](C)CN([C@@H](C)CO)C3=O)cc1` it is -0.085%; for `CCOc1ncccc1C(=O)OCC(=O)Nc1cccc(S(=O)(=O)N2CCCCCC2)c1` it is 0.065%. Take `CN1C[C@H](O)COC[C@H]2O[C@H](CC(=O)NC3CCC3)CC[C@@H]21`: the activity (Tm shift, normalised) is 0.225%.

With `Cc1ccc(-n2c(C)cc(C(=O)CSc3nnc4ccccn34)c2C)cc1`, the activity (Tm shift, normalised) is 43.1% (active). As for `O=C(OCc1cc(=O)n2ccsc2n1)C1(c2ccc(Cl)cc2)CC1`, the activity (Tm shift, normalised) is 0.39%. In the case of `CCCC#Cc1ccc([C@H]2[C@H](CO)N3CCCCN(C(=O)c4ccc5c(c4)OCO5)C[C@@H]23)cc1`, the activity (Tm shift, normalised) was 0.555%. For `CO[C@@H]1CN(C)C(=O)c2ccc(NC(=O)Nc3cc(Cl)cc(Cl)c3)cc2OC[C@H](C)NC[C@H]1C`, the activity (Tm shift, normalised) was -0.905%. As to `OC(COc1ccccc1)CN1CCN(c2cccc(Cl)c2)CC1` (stereo not drawn), the activity (Tm shift, normalised) is 0.055%. Next, `Cc1cccc(-n2cnc(C(=O)NNC(=S)Nc3ccccc3)c2)n1`: 0.832%. Take `C/C=C/c1ccc(OCC(O)CN2CCCCCCC2)c(OC)c1` (stereo not drawn): the activity (Tm shift, normalised) is 0.015%.

Consider `CC(C)=CCc1c(O)c(CC=C(C)C)c2occ(-c3ccc(O)cc3)c(=O)c2c1O`, for which the activity (Tm shift, normalised) is 0.178%. As to `O=C(N[C@@H]1CC[C@@H](CCNS(=O)(=O)c2ccccc2Cl)O[C@@H]1CO)c1ccccc1`, the activity (Tm shift, normalised) is -0.098%.

`CCN(CC)CCNC(=O)c1ccc(NS(=O)(=O)c2ccc3c(c2)OCCO3)cc1`: the activity (Tm shift, normalised) was 42.9% (active).

As to `O=C(NN1C(=O)C2C3C=CC(O3)C2C1=O)c1ccncc1` (stereo not drawn), the activity (Tm shift, normalised) was 0.125%. `CC(C)c1ccc(S(=O)(=O)NC2CCCC2)cc1`: the activity (Tm shift, normalised) is 0.004%.
